AID504770 – growth inhibitors of E. coli YBA685 in a screen for V. cholerae RctB (chromosome II replication) inhibitors; E. coli YBA685 rctB-dependent plasmid, OD600 growth, 3 h; stronger effect = lower value; z-score (no concentration beside the values); 0.27% of 130,000 active; in the data active means z-score below about -2, passing the limit was not always enough
MbtI inh – inhibitors of Mycobacterium tuberculosis siderophore enzyme MbtI | 0.89% of 100,000 active | purified MbtI enzyme, fluorescence intensity read-out | inhibition, % (concentration not given with the values); in the data active means inhibition mostly above about 56%, no sharp cut-off; inactive means mostly below about 77%
MenB inh – blocks the Mycobacterium tuberculosis MenB enzyme; P9WNP5; MenB enzyme assay, absorbance read-out; inhibition, % (concentration not given with the values); 0.43% of 100,000 active; AID 540299; in the data active means inhibition above about 21%, passing the limit was not always enough
Polio RdRp inh – inhibitors of poliovirus RNA polymerase binding and polymerization | P03300 | poliovirus polymerase elongation, fluorescence polarization; stronger effect = lower value | % elongation, % (compound at 16.7 µg/mL) | 0.66% of 150,000 active | AID 588519; in the data active means % elongation below about 90%
Target sequence (P03300 1749-2209 limits assumed): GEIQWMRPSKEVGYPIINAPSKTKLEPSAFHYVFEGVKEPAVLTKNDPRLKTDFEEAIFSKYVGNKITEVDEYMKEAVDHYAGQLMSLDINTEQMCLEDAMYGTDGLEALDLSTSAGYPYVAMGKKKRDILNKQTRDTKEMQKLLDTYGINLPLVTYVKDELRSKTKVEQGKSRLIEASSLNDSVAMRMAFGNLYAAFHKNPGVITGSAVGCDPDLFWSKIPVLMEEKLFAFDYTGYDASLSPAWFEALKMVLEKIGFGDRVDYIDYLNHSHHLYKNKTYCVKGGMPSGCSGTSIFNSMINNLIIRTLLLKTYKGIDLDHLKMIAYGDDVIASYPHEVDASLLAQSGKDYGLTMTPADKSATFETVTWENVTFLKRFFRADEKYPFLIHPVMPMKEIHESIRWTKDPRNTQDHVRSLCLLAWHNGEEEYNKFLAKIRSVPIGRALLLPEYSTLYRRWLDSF
* = called active by the depositor; i = inactive; . = not tested or not shown; ! = a repeat was not active. The list is not random: actives were taken first. Their share in the collection is about 1.5%.

SMILES	AID504770	MbtI inh	MenB inh	Polio RdRp inh
CC1CCN(S(=O)(=O)c2ccc(NC(=O)Cn3c(=O)sc4ccccc43)cc2)CC1	0.3	4.9	-13.1	101.0
CCOC(=O)c1[nH]c(CSc2cccc[n+]2[O-])c(C(=O)OCC)c1C	-1.25	36.5	-30.0	66.0*
O=c1cc(-c2c(F)c(F)c(F)c(F)c2F)oc2ccccc12	-0.65	.	.	.
O=C(Nc1ccccc1)c1scc2c1CCCC2	-0.75	.	-4.2	106.0
O=C1NC(=Nc2ccc(F)cc2)CS1	0.85	78.1*	-35.1	95.0
CC(NS(=O)(=O)c1cccc(Cl)c1)C(=O)N(C)C1CCN(C)CC1 (configuration not stated)	-5.3*	-11.3	-36.1	106.0
O=C(Nc1ccc(N2CCOCC2)c2nonc12)c1ccco1	1.35	1.1	-2.8	99.0
CC1CCN(C(=O)CN(CCc2ccccc2)S(C)(=O)=O)CC1	-0.55	-8.3	-39.9	106.0
Cc1cc(C(=O)OCC(=O)c2ccc3[nH]c(=O)[nH]c3c2)c2ccccc2n1	-0.25	-3.1	-10.1	90.0*
CCc1cccc(-n2c(N3CCOCC3)n[nH]c2=S)c1	0.8	19.8	-26.9	.
CN(CC(=O)c1c(N)n(C)c(=O)n(C)c1=O)C1CCS(=O)(=O)C1 (configuration not stated)	-0.7	-3.4	-16.1	103.0
CCOC(=O)c1ccc(N)cc1	0	-2.1	-7.8	102.0
COc1cc(C(=O)Nc2c3c(nn2-c2ccc(F)cc2)CS(=O)(=O)C3)cc(OC)c1OC	-3.15*	6.0	-17.4	103.0
COC(=O)c1c(-c2ccccc2)csc1N	-0.75	58.8*	-19.0	94.0
NC(=O)CSc1nc2ccc(Cl)cc2[nH]1	-0.5	5.3	-3.1	105.0
O=C(Nc1nnc(C2CC2)s1)C(c1ccccc1)c1ccccc1	-0.05	-11.6	.	104.0
CN(Cc1ccccc1)CC(O)COCC1=CCC2CC1C2(C)C (configuration not stated)	2.05	11.6	-8.4	102.0
COc1ccc(-c2noc(=O)n2Cc2cccc(C)c2)cc1	0.35	-3.9	11.3	103.0
Cc1nc(CSc2nncs2)cs1	-0.3	80.0*	-40.3	83.0*
CCN(CC)Cc1cc(Nc2ccnc3cc(Cl)ccc23)ccc1O	.	24.1	-5.6	101.0
O=C(Nc1cccc(Cl)c1)Nc1ccccc1C(=O)N1CCCCC1	1.6	-11.8	-4.5	100.0
COc1ccc(Cn2c(=O)[nH]c3cc(C(=O)NC4CCN(Cc5ccccc5)CC4)ccc32)cc1	1.4	7.3	29.7*	104.0
Cn1c(SCC(=O)O)nc2ccccc21	1.9	5.6	36.5*	102.0
Cc1ccccc1NC(=O)CCC(=O)O	1.65	8.8	11.0	102.0
CC(C)c1ccc(N2C(=O)Cc3c2nc(N)c2c(N)nc(N4CCCC4)c(C#N)c32)cc1	0.1	-112.7	-8.2	102.0
SMILES	AID504770	MbtI inh	MenB inh	Polio RdRp inh
O=C(Nc1nnc(-c2ccco2)o1)c1ccc(S(=O)(=O)N2CCCc3ccccc32)cc1	0.25	8.6	-52.8	97.0
CC(Sc1nc2ccccc2n1C)C(=O)N(C)c1ccccc1 (configuration not stated)	-0.15	4.1	-1.4	107.0
CN(C)c1ccc(/C=C2\C(=O)N(c3ccccc3)N=C2C(=O)O)cc1	-0.05	-49.0	-242.6	99.0
CSc1nc(NC(C)C)nc(N(C)C(N)=O)n1	1.05	16.5	20.7	102.0
COc1ccc(NC(=O)CN(C)C(=O)C2CC(=O)N(c3cccc(C)c3C)C2)cc1 (configuration not stated)	1.4	10.2	7.7	110.0
C=CCn1c(=S)[nH]c2ccccc2c1=O	0.95	18.9	31.1*!	104.0
CC1(C)CC(NCc2ccco2)CC(C)(C)N1	0.35	.	-21.6	104.0
COc1cc(NC(=O)CS)cc(OC)c1	-0.2	90.5*	-106.6	99.0
Nc1ccccc1C(=O)NCC(F)(F)F	0.05	107.5	-17.2	106.0
NC(=S)NCCc1ccccc1	-0.25	83.0*	-49.9	86.0*
CCn1c(=O)c2ccccc2n(Cc2cccc(Cl)c2)c1=O	-1.7	-1.9	-23.1	105.0
CC1=C/C(=N\Nc2ccccc2Cl)CC1	-2.85	72.2*	-38.3	100.0
Cn1c(SCC(=O)N(c2ccccc2)C2CCCCC2)nc2cc(S(N)(=O)=O)ccc21	-0.3	17.0	6.2	79.0*
COC(=O)c1sc(NC(=O)C(F)(F)F)c(C(=O)OC)c1C	-0.55	17.0	0.2	104.0
COc1ccccc1N1CCN(S(=O)(=O)c2c(C)sc3ncn(CC(=O)NCCN4CCOCC4)c(=O)c23)CC1	-0.35	-6.5	8.5	101.0
NCC(=O)Nc1ccc(Br)cc1	-1.05	-7.2	1.2	100.0
COC(=O)c1cnc(N)nc1C(F)(F)F	-1.15	.	.	.
O=C1C(Nc2cccc(O)c2)=C(n2nnc3ccccc32)C(=O)c2ccccc21	-1.25	8.8	-55.5	51.0*
Oc1c(/C=N/n2cnnc2)sc2ccccc12	-0.15	70.7*	i	100.0
Nc1nonc1/C(=N/O)N1CCCC1	1.4	7.8	26.2	101.0
N#C/C(=C\c1ccco1)C(=O)Nc1ccccc1	-0.15	4.5	-78.0	104.0
NC(=S)N/N=C1/C(=O)c2cccc3cccc1c23	-1.15	75.6*	-12.6	100.0
N#Cc1cccc(N2C(=O)C=CC2=O)c1	-2.8*	.	.	.
Nc1nc2cc3c(cc2s1)OCCO3	1.35	13.7	-5.2	101.0
Cc1csc(=Nc2ccccc2F)n1/N=C/c1ccncc1	-0.3	0.6	-22.0	83.0*
SMILES	AID504770	MbtI inh	MenB inh	Polio RdRp inh
COc1ccc(C(=O)c2nc3ccccc3n2C(C)C)cc1OC	-4.6*	-3.8	-16.9	101.0
O=C(O)CCC(C(=O)O)N1C(=O)/C(=C/C=C/c2ccco2)SC1=S (configuration not stated)	0.75	11.0	-201.7	89.0*
O=C(CO/N=C/c1ccco1)NCc1ccccc1	1	51.1*	7.5	110.0
O=C(NC(=S)c1ccccc1)C1CC1	-0.45	74.4*	-37.5	91.0
Cc1ccc(CC(=S)N2CCOCC2)cc1	-0.25	68.6*	1.6	96.0
O=C(CC(c1cccs1)N1Cc2ccccc2C1=O)NCCN1CCOCC1 (configuration not stated)	-2.15*	-8.8	2.5	101.0
O=c1sn(-c2ccccc2C(F)(F)F)c(=O)n1CC1CC1	-1.2	98.7*	2.6	100.0
CC12CN3CC(C)(C1O)C(O)C(C)(C3)C2O (configuration not stated)	-0.3	-5.8	-10.8	86.0*
c1ccc(-n2nnnc2SSc2nnnn2-c2ccccc2)cc1	-0.7	58.9*	-24.4	98.0
Cc1ccccc1N1C(=O)Cc2ccccc2C1=O	0.1	-5.9	8.3	48.0*
COC(=O)c1c(-c2ccccc2)csc1NC(=O)CCN1CCC(C)CC1	-0.25	.	.	.
CC1CN(C(=S)NCCc2ccccc2)CC(C)O1 (configuration not stated)	0	9.1	7.1	98.0
CCOC(=O)N1CCC(n2c(SCC(=O)c3ccc(Cl)cc3)nc3ccccc3c2=O)CC1	1.95	.	.	.
Cc1cnc(C(=O)N(CC(=O)Nc2cccc(C)c2C)CC2CCCO2)cn1 (configuration not stated)	0.15	-5.0	-11.2	101.0
O=C1COc2ccc(-c3csc(=Nc4ccc(F)cc4)n3/N=C/c3ccc(O)c(O)c3)cc2N1	-0.15	5.7	-60.3	83.0*
CC(=O)N1CCN(c2nc(N)c3c(N)nc4c(c3c2C#N)CC(=O)N4C)CC1	0.25	-18.4	2.5	18.0*

Bioassay records deposited in PubChem BioAssay by ICCB-Longwood Screening Facility, Harvard Medical School.
